Screening results as filed in PubChem BioAssay.
Ba/F3 V617F tox: reduce viability of Ba/F3 cells dependent on JAK2V617F. AID 1446. 220,000 compounds, 1.1% hits. inhibition, % at 5.6 µM. Ba/F3 EpoR-JAK2V617F viability, ATP luminescence;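 active means inhibition above the campaign mean plus 3 SD over all tested compounds, cut at about 24% in these data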;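 further: cytokine-independent growth of Ba/F3 cells driven by EpoR plus mutant JAK2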
aSyn UTR inh: MLPCN primary screen, SNCA 5' untranslated region; inhibition, % (tested at 7.5 µM); alpha-synuclein 5'UTR reporter, inhibitor activity; 300,000 compounds, 0.82% hits; AID 1813; in the data active means inhibition above about 60%;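 further: H4 neuroglioblastoma cells stably carrying SNCA 5'UTR luciferase fusion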
KLF5 inhibitor: inhibitors of KLF5 expression. 290,000 compounds, 0.23% hits. inhibition, % at 5 µM. DLD-1 KLF5 promoter-luciferase reporter, luminescence;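 active means inhibition above a per-plate limit of that plate's mean compound inhibition plus 3 SD, cut at about 60% in these data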;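 further: higher means less KLF5 promoter-driven luciferase light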
IEC-6 tox: counter-screen for KLF5 inhibitors: cytotoxicity in IEC-6 cells | inhibition, % at 5 µM | IEC-6 cytotoxicity, luminescence viability | AID 1825 | 290,000 compounds, 0.78% hits
APP transl inh: APP translation inhibition | SH-SY5Y APP 5'UTR-luciferase reporter, luminescence | inhibition, % at 2 µM | 190,000 compounds, 0.82% hits | AID 1285;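 active means inhibition above a set limit, derived from the sample mean plus 3 SD, cut at about 45% in these data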
BaF3 tox: reduces parental Ba/F3 cell viability, JAK2V617F counter-screen. CellTiter-Glo ATP luminescence. inhibition, % at 5.6 µM. 220,000 compounds, 1.1% hits;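 active means inhibition above a per-campaign cutoff, the mean inhibition of all tested compounds plus 3 SD, cut at about 27% in these data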
IEC-6 cytotox cf: IEC-6 cytotoxicity, confirmation assay; IEC-6 rat intestinal epithelial viability, luminescence; shares compounds with IEC-6 tox; 1,900 compounds, 63% hits; inhibition, % at 5 µM; AID 1907
Numbers stand for hits; 0 = inactive; - = not tested or not shown. Compounds with a hit are over-represented: about 2.2% of the library has one in this group of screens. Unless noted, no stated cut-off is given here; in the data, active means inhibition above about 22%; inactive means the rest.

SMILES	Ba/F3 V617F tox	aSyn UTR inh	KLF5 inhibitor	IEC-6 tox	APP transl inh	BaF3 tox	IEC-6 cytotox cf
COC(=O)c1ccc(NC(=O)C(=O)c2c[nH]c3ccccc23)cc1	-	0	0	0	-	-	-
O=C(Nc1ccc(N2CCN(C(=O)c3ccco3)CC2)cc1)c1ccc2c(c1)OCO2	0	0	0	0	0	0	-
COc1ccc(C#Cc2ccc3c(=O)c4ccccc4n(C)c3c2)cc1	-	0	0	0	-	-	-
O=[N+]([O-])c1cc([N+](=O)[O-])c2cc3ccccc3nc2c1	-	0	0	46	-	-	0
CCOC(=O)c1sc(NC(=O)CCc2ccccc2)nc1C	-	0	0	54	-	-	22
COc1ccc(NS(=O)(=O)c2cc(Br)cc3c2N(C(C)=O)CC3)cc1	-	0	0	38	-	-	33
COc1ccc(/C=N/NC(=O)c2ccco2)cc1COc1ccc(F)cc1	-	0	0	0	-	-	-
CC(=O)NC1=NN(C(C)=O)C(C)(c2ccccc2)S1 (stereo not given)	67	0	0	64	49	61	45
CCn1c(SCC(=O)c2ccccc2)nc2ccccc2c1=O	0	0	0	61	0	0	37
COc1cc(C(=O)NCCSc2ccc(F)cc2)cc(OC)c1OC	-	0	0	0	-	-	-
COc1cccc(N2CC(O)=C(c3nc4ccccc4c(=O)[nH]3)C2=N)c1	78	0	0	51	93	81	64
COc1ccccc1NC(=S)N(Cc1ccco1)Cc1cc2ccc(C)c(C)c2[nH]c1=O	71	0	0	78	-	81	54
COc1cc(-c2noc(C)c2C#CC2(O)CCCCC2)cc(OC)c1OC	-	0	0	0	-	-	-
N#CC1=C2SCC(O)(c3ccccc3)N2C(=O)CC1c1ccccc1 (stereo not given)	82	0	0	77	92	79	60
CC(C)(C#CC(O)(c1ccccc1)c1ccccc1)N1CCCC1	0	0	0	0	0	0	-
CNC(=O)c1c(NC(=O)CCS(=O)(=O)c2ccc(C)cc2)sc(C)c1C	-	0	-	-	-	-	-
COc1cc2ccccc2cc1C(=O)N/N=C/c1ccc2c(c1)OCO2	-	0	0	37	-	-	25
O=C(Cc1ccc(-n2cccc2)cc1)NCc1cccs1	82.5	0	0	72.6	94.1	78.6	58.8
Cc1nc([N+](=O)[O-])c(Br)n1CC(=O)c1cccc([N+](=O)[O-])c1	0	0	0	0	0	0	-
O=C(CCCl)Nc1nc2c(s1)CCc1ccccc1-2	-	0	0	30	-	-	0
Nc1ccc2nc(-c3ccc(N)c(Cl)c3)[nH]c2c1	0	0	0	0	0	0	-
COc1ccc(-c2c[n+]3c(n2-c2ccc(C)cc2)CCCCC3)cc1	94	0	0	29	-	73	0
CCCC(=O)C1=C(O)C(C(=O)OC)C(C)(C)CC1=NCCc1ccccc1 (stereo not given)	-	0	0	0	-	-	-
O=C(Nc1ccc([N+](=O)[O-])cc1)Nc1ccon1	-	74	0	82	-	-	57
O=C(Nc1ccc(N2CCN(C(=O)c3ccccc3)CC2)cc1)c1ccc([N+](=O)[O-])o1	99.0	0	0	85.0	94.3	76.8	34.9
SMILES	Ba/F3 V617F tox	aSyn UTR inh	KLF5 inhibitor	IEC-6 tox	APP transl inh	BaF3 tox	IEC-6 cytotox cf
CC(=O)Nc1nc2ccc(S(=O)(=O)N3CCCC3)cc2s1	-	0	0	0	-	-	-
COc1cccc2sc(Nc3nnc(-c4ccc(F)cc4)o3)nc12	0	0	0	0	0	0	-
CCCCn1c(O)c(/C=C2\C=NN=C2c2ccccc2)sc1=S	0	0	0	0	0	0	-
CC(C)[C@H](NC(=O)[C@H](Cc1ccccc1)n1c(=O)[nH]c2ccccc2c1=O)C(=O)N1CCC[C@@H]1C(=O)O	-	0	0	0	-	-	-
Cc1cc2cc(C#N)c(N3CCN(S(C)(=O)=O)CC3)nc2cc1C	0	0	0	0	0	0	-
COc1cc(NC(=O)c2ccc([N+](=O)[O-])o2)ccc1NC(=O)c1cccs1	0	0	0	0	0	0	-
CC(Nc1ncnc2sccc12)c1ccccc1 (stereo not given)	-	0	0	29	-	-	27
COc1cccc(C2=CC(c3ccccc3)n3nnnc3N2)c1 (stereo not given)	0	0	0	28	0	0	32
Cc1cc2cc3c(cc2nc1SCC(=O)N1CCCC1)OCCO3	-	0	0	30	-	-	38
C=CCN=c1scc(-c2ccc3c(c2)NC(=O)CO3)n1/N=C(\C)c1ccccn1	100	-	0	41	52	91	31
CN(C)/C=C/C(=O)c1ccc(Cl)c([N+](=O)[O-])c1	0	0	0	0	0	0	-
CN(C)c1nc(N)c2ncc(=S)[nH]c2n1	0	0	0	0	0	0	-
COc1ccccc1NC(=O)c1nc(S(=O)(=O)Cc2ccccc2)ncc1Cl	-	71	0	100	-	-	0
OC1(c2cccs2)CN(c2ccccc2)C2=[N+]1CCCC2 (stereo not given)	0	0	0	0	0	0	-
Cc1ccc(C(=O)c2cc([N+](=O)[O-])ccc2N2CCCCC2)cc1C	83	0	0	58	94	75	61
Cc1ccc(S(=O)(=O)N2CCN(C(=O)NCc3ccc(C(=O)O)cc3)CC2)cc1	-	0	0	0	-	-	-
CCOC(=O)c1[nH]c(C)c(C(=O)OCc2ccccc2F)c1C	-	0	0	51	-	-	38
CC1(C)N=C(N)N=C(N)N1c1ccccc1	96	99	0	40	0	99	52
Cc1nnc(SCC(=O)Nc2nsc(-c3ccccc3)n2)s1	0	0	0	0	0	0	-
O=S(=O)(c1ccc2ccccc2c1)N1CCN(CCO)CC1	-	0	0	0	-	-	-
COc1ccc(NS(=O)(=O)c2cc(-c3cnc(C4CC4)o3)ccc2C)cc1	-	82	0	81	-	-	74
Cc1cccc(OCC(=O)Nc2cc(NC(=O)COc3cccc(C)c3C)cc(C(=O)O)c2)c1C	-	0	0	0	-	-	-
Brc1ccc2c(c1)CN1CCCC1=N2	-	0	0	34	-	-	0
CCc1cc(=O)oc2c3c(cc(OCC(=O)N[C@H](C(=O)O)[C@H](C)CC)c12)OC(C)(C)CC3	-	0	0	0	-	-	-
CCOc1ccccc1NC(=O)c1nc(S(=O)(=O)Cc2ccccc2)ncc1Cl	-	0	0	99	-	-	0
SMILES	Ba/F3 V617F tox	aSyn UTR inh	KLF5 inhibitor	IEC-6 tox	APP transl inh	BaF3 tox	IEC-6 cytotox cf
CN1CCOc2cc(S(=O)(=O)NCc3ccc(S(N)(=O)=O)cc3)ccc21	-	0	0	0	-	-	-
Cc1ccc(C)c(NS(=O)(=O)c2ccc(-c3cnc(C4CC4)o3)cc2)c1	-	93	0	93	-	-	62
O=C1CC(c2cccc(Cl)c2)c2cc3c(cc2N1)CCC3 (stereo not given)	0	0	0	28	0	27	29
O=C(c1ccccc1)N1CCC(c2nc(-c3ccc(S(=O)(=O)NCC4CCCO4)cc3)no2)CC1 (stereo not given)	0	0	0	0	-	0	-
COc1ccc(/C=C2\COc3ccccc3C2=O)c(OC)c1	-	0	0	26	-	-	0
Cc1ccc(-c2ccnc3c(Br)c(C)nn23)cc1	-	0	0	28	-	-	0
CSC1=NSC2=NC(=O)/C(=C\c3ccc(OC(=O)c4ccco4)cc3)C(=N)N12	-	0	0	0	-	-	-
CN1CCN(c2ccccc2NC(=O)c2ccccc2F)CC1	0	0	0	0	-	0	-
CC(/C=C/c1ccccc1)=N\NC(=O)c1cc(C)nc2ccccc12	33	0	0	40	-	52	0
Cc1ccc(Cl)cc1NC(=O)Nn1cnnc1	-	0	0	0	-	-	-
Cc1cc(NS(=O)(=O)c2ccc(NC(=S)NC(=O)c3ccccc3)cc2)no1	0	0	0	63.1	0	0	22.9
